Here are results for 21 compounds from PubChem BioAssay.

Test [1] can be described thus: sensitizers of A549 cells to miR-34 induction, primary screen, imaging, A549 dox-inducible miR-34, nuclei and caspase counts (AID 1347080). The settings on record: A549 miR-34 inducible, Hoechst nuclei count, 48 h.
Test [2] can be described thus: survival rescue of mitochondrial mutant cells in low glucose, primary screen, MELAS cybrids, Rieske KO mouse fibroblasts, CellTiter-Glo (AID 1508586;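 active = mean z-score across replicates of 1.96 or higher in either the MELAS or the Rieske mutant cell line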;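 note: z relative to plate mean and SD of compound and empty wells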). (In ATP-based viability assays light output follows the ATP content of the culture.)
[3] abbreviates: stronger effect = lower value, cell number ratio, induced over uninduced.
[4] abbreviates: measured here: relative caspase fold change +Dox/-Dox.
Setting [5] is: measured here: total cells with miR-34 induction, stronger effect = lower value.
[6] abbreviates: measured here: total cells without miR-34 induction.
Setting [7] is: MELAS cybrid survival, CellTiter-Glo 48 h, stronger effect = higher value.
Where [8] appears, read: Rieske KO mouse fibroblast survival, CellTiter-Glo 72 h.

The source made the active and inactive calls.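 Rule for the calls, unless noted: active = compounds whose cell count with miR-34 switched on is under 0.7 times the count with it off; inactive = the rest.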
Note: test concentration not given here.

As for `O=C(C=Cc1ccccc1)NC(NC(=S)Nc1ccc(Cl)cc1)C(Cl)(Cl)Cl` (stereo unspecified), the values for the fold change in test [1] (setting [3]) and in test [1] (setting [4]) were 0.995 (inactive) and 0.524, respectively. For the same compound, the cell count in test [1] (setting [5]) was 2510; in test [1] (setting [6]), 2520. The z-score in test [2] (setting [7]) is -0.431 (inactive); in test [2] (setting [8]), -0.459.

`Oc1cc(O)cc(C=Cc2ccc(O)c(O)c2)c1`: the fold change in test [1] (setting [3]) is 0.901 (inactive); in test [1] (setting [4]), 0.971. The values for the cell count in test [1] (setting [5]) and in test [1] (setting [6]) were 9720 and 10800, respectively. The values for the z-score in test [2] (setting [7]) and in test [2] (setting [8]) were -0.345 (inactive) and 0.783, respectively.

Regarding `O=C(O)c1cc(I)ccc1NC(=O)C(Cc1ccccc1)NCc1ccccc1` (stereo unspecified), the fold change is 0.835 (inactive) in test [1] (setting [3]) and 0.632 in test [1] (setting [4]). The cell count in test [1] (setting [5]) came to 8450; in test [1] (setting [6]) it was 10100. In addition, the z-score in test [2] (setting [7]) was -0.035 (inactive); in test [2] (setting [8]), 1.09.

For `Nc1nc(=O)n(C2CSC(CO)O2)cc1F` (stereo unspecified), the values for the fold change in test [1] (setting [3]) and in test [1] (setting [4]) were 0.88 (inactive) and 0.906, respectively. Also, the results for the cell count in test [1] (setting [5]) and in test [1] (setting [6]) were 7840 and 8920, respectively. Besides, the values for the z-score in test [2] (setting [7]) and in test [2] (setting [8]) were -0.288 (inactive) and 0.564, respectively.

Turning to `O=C(C=Cc1ccc2ccccc2n1)c1ccncc1`, the figures for the fold change in test [1] (setting [3]) and in test [1] (setting [4]) were 0.681 (active) and 0.506, respectively. For the same compound, the cell count in test [1] (setting [5]) was found to be 2580; in test [1] (setting [6]), 3790. Moreover, the z-score in test [2] (setting [7]) is 0.232 (inactive); in test [2] (setting [8]), 1.5.

`COc1cc2ncnc(Nc3ccc(F)c(Cl)c3)c2cc1NC(=O)C=CCN1CCCCC1`: the figures for the fold change in test [1] (setting [3]) and in test [1] (setting [4]) were 1.12 (inactive) and 0.707, respectively. Further, the cell count was determined as 3310 in test [1] (setting [5]) and 2960 in test [1] (setting [6]). Besides, the z-score is -0.496 (inactive) in test [2] (setting [7]) and -1.94 in test [2] (setting [8]).

As to `O=C(NCc1ccc(Oc2ccccc2)cc1)c1nc(-c2cc(Br)c(O)c(Br)c2)no1`, the fold change is 0.903 (inactive) in test [1] (setting [3]) and 0.842 in test [1] (setting [4]). For the same compound, the figures for the cell count in test [1] (setting [5]) and in test [1] (setting [6]) were 7380 and 8170, respectively. Also, the z-score is -0.2 (inactive) in test [2] (setting [7]) and -0.275 in test [2] (setting [8]).

With `C=CCc1cccc(C=NNC(=O)CN2CCN(Cc3ccccc3)CC2)c1O`, the fold change in test [1] (setting [3]) was 0.992 (inactive); in test [1] (setting [4]), 0.755. The cell count in test [1] (setting [5]) was determined as 3820; in test [1] (setting [6]), 3850. Further, the z-score is -0.146 (inactive) in test [2] (setting [7]) and -1.03 in test [2] (setting [8]).

On to `CCOc1cc2ncc(C#N)c(Nc3ccc(F)c(Cl)c3)c2cc1NC(=O)C=CCN(C)C`, for which the fold change in test [1] (setting [3]) is 0.915 (inactive); in test [1] (setting [4]), 1.02. Also, the cell count in test [1] (setting [5]) was determined as 681; in test [1] (setting [6]) it was 744. For the same compound, the results for the z-score in test [2] (setting [7]) and in test [2] (setting [8]) were 1.18 (inactive) and 0.656, respectively.

Consider `O=[N+]([O-])c1cn2c(n1)OCC(OCc1ccc(OC(F)(F)F)cc1)C2` (stereo unspecified), for which the fold change is 0.949 (inactive) in test [1] (setting [3]) and 0.871 in test [1] (setting [4]). The cell count stood at 6600 in test [1] (setting [5]) and 6960 in test [1] (setting [6]). The z-score in test [2] (setting [7]) is -0.338 (inactive); in test [2] (setting [8]), 0.787.

For `[K+]`, the fold change is 0.939 (inactive) in test [1] (setting [3]) and 0.429 in test [1] (setting [4]). The values for the cell count in test [1] (setting [5]) and in test [1] (setting [6]) were 7790 and 8290, respectively. Besides, the z-score in test [2] (setting [7]) was 0.0668 (inactive); in test [2] (setting [8]) it was 0.0929.

With `Cn1c(=O)cc(N2CCCC(N)C2)n(Cc2cc(F)ccc2C#N)c1=O` (stereo unspecified), the fold change in test [1] (setting [3]) was 0.894 (inactive); in test [1] (setting [4]) it was 0.61. In addition, the cell count in test [1] (setting [5]) came out at 8440; in test [1] (setting [6]), 9440. For the same compound, the z-score in test [2] (setting [7]) was -0.335 (inactive); in test [2] (setting [8]) it was 1.48.

Take `C[C@@H]1C(=O)O[C@H]2CC34[C@H]5C[C@@H](C(C)(C)C)C36C(OC(=O)[C@H]6O)O[C@@]4(C(=O)O5)[C@]21O` (stereo partly specified): the fold change in test [1] (setting [3]) is 0.955 (inactive); in test [1] (setting [4]), 1.23. The cell count in test [1] (setting [5]) is 7970; in test [1] (setting [6]), 8340. The z-score in test [2] (setting [7]) is -0.0435 (inactive); in test [2] (setting [8]) it was 0.0455.

For `CC1OC(OC2C(Oc3cc(O)c4c(c3)OC(c3ccc(O)cc3)CC4=O)OC(CO)C(O)C2O)C(O)C(O)C1O` (stereo unspecified), the values for the fold change in test [1] (setting [3]) and in test [1] (setting [4]) were 1 (inactive) and 0.741, respectively. The results for the cell count in test [1] (setting [5]) and in test [1] (setting [6]) were 8310 and 8300, respectively. The z-score in test [2] (setting [7]) was -0.421 (inactive); in test [2] (setting [8]), -0.0851.

With `CCCC1CC(C(=O)NC(C(C)O)[C@@H]2OC(SC)C(O)C(O)C2O)N(C)C1` (stereo partly specified), the results for the fold change in test [1] (setting [3]) and in test [1] (setting [4]) were 0.883 (inactive) and 0.66, respectively. In addition, the results for the cell count in test [1] (setting [5]) and in test [1] (setting [6]) were 9270 and 10500, respectively. Also, the z-score in test [2] (setting [7]) is -0.388 (inactive); in test [2] (setting [8]), -0.162.

Regarding `CCOC(=O)c1ccc(NC2CCCCC2)c(N)c1`, the fold change in test [1] (setting [3]) is 0.937 (inactive); in test [1] (setting [4]), 0.358. In addition, the cell count in test [1] (setting [5]) amounted to 7670; in test [1] (setting [6]), 8180. Moreover, the z-score was -0.371 (inactive) in test [2] (setting [7]) and 0.61 in test [2] (setting [8]).

For `Cc1ccc(NCCCc2ccccc2)c(N)c1`, the fold change is 0.882 (inactive) in test [1] (setting [3]) and 0.496 in test [1] (setting [4]). Also, the cell count was 7500 in test [1] (setting [5]) and 8510 in test [1] (setting [6]). The z-score in test [2] (setting [7]) was -0.425 (inactive); in test [2] (setting [8]), 0.263.

Turning to `Cc1cc(C(C)Nc2ccccc2C(=O)O)c2nc(N3CCOCC3)cc(=O)n2c1` (stereo unspecified), the fold change in test [1] (setting [3]) was 0.956 (inactive); in test [1] (setting [4]), 0.866. Also, the cell count in test [1] (setting [5]) was 5770; in test [1] (setting [6]) it was 6030. For the same compound, the z-score in test [2] (setting [7]) was -0.296 (inactive); in test [2] (setting [8]), -0.288.

For the compound `CCCCc1nc2cc(C=CC(=O)NO)ccc2n1CCN(CC)CC`, the fold change in test [1] (setting [3]) was 1.12 (inactive); in test [1] (setting [4]) it was 0.731. For the same compound, the cell count was 1070 in test [1] (setting [5]) and 951 in test [1] (setting [6]). Further, the z-score is 0.665 (inactive) in test [2] (setting [7]) and -0.474 in test [2] (setting [8]).

Take `CCc1cnn2c(NCc3ccc[n+]([O-])c3)cc(N3CCCCC3CCO)nc12` (stereo unspecified): the fold change in test [1] (setting [3]) was 1.13 (inactive); in test [1] (setting [4]) it was 0.956. Further, the results for the cell count in test [1] (setting [5]) and in test [1] (setting [6]) were 1750 and 1550, respectively. Also, the z-score is 1.14 (inactive) in test [2] (setting [7]) and -3.25 in test [2] (setting [8]).

For `C[C@]1(C(=O)Nc2ccc(F)nc2)CCCN1c1nc(Nc2cc(C3CC3)[nH]n2)c2cccn2n1`, the fold change was 1.01 (inactive) in test [1] (setting [3]) and 0.776 in test [1] (setting [4]). Further, the cell count in test [1] (setting [5]) was found to be 2100; in test [1] (setting [6]), 2080. Besides, the z-score was -0.348 (inactive) in test [2] (setting [7]) and -2.24 in test [2] (setting [8]).
